The values that follow come from PubChem BioAssay.

Activity calls are given as the source filed them. Unless noted, the rule behind the calls is not given here.

Test [1] in a line: HepG2 liver cancer cell viability effects, profiling panel, resazurin fluorescence, 24 h, PK04 Diversity Set (AID 1172). Conditions: higher = more signal. For orientation: Resazurin is reduced to fluorescent resorufin, in cell work by metabolically active cells.
Test [2] can be described thus: basal S. cerevisiae growth modulation, no modifier, primary screen, OD600, strain BY4716, 24 h, basal condition (AID 1173). Conditions: OD600, 24 h, higher = more signal, called active from +8 up or from −8 down.
Test [3] can be described thus: MM1S myeloma cell viability, profiling panel, resazurin fluorescence, basal, 24 h, PK04 Diversity Set (AID 1174).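 Note: MM1S multiple myeloma cell line.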 The note with it: higher = more signal, called active from +8 up or from −8 down.
For test [4], the target named is Dihydroorotate dehydrogenase (quinone), mitochondrial (Plasmodium falciparum (isolate 3D7)) (UniProt Q08210). Description: PfDHODH enzyme inhibitors, primary screen, biochemical, C-terminal His tag, absorbance 600 nm (AID 1175).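 Note: recombinant parasite enzyme with a five histidine tag at its C terminus.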 The note with it: DCIP absorbance 600 nm, higher = more signal, called active from +8 up or from −8 down.
Dihydroorotate dehydrogenase (quinone), mitochondrial (Plasmodium falciparum (isolate 3D7)), sequence (Q08210 whole entry, looked up): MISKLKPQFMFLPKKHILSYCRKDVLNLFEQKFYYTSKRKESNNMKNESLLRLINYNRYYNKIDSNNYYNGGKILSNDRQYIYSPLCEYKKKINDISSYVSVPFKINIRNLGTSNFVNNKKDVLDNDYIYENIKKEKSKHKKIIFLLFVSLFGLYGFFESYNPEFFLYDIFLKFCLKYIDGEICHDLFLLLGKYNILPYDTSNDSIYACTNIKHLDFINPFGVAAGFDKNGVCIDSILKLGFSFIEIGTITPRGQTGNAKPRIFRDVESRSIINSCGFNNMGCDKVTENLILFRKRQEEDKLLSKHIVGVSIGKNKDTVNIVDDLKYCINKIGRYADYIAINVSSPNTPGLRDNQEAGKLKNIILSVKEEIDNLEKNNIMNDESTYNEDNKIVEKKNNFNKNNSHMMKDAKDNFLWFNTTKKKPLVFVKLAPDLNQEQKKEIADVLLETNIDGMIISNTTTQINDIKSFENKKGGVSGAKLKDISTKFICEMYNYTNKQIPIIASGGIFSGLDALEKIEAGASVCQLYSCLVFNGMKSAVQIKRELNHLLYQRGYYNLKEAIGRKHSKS
A short description of test [5]: P. aeruginosa biofilm formation inhibitors, primary screen, strain PAO1, LB-PBS medium, absorbance 600 nm (AID 1176). The note with it: P. aeruginosa PAO1 growth/biofilm, A600, 12 h; higher = more signal.
Test [6] in a line: S. cerevisiae RM11-1a growth modifiers, primary screen, strain RM11-1a, OD600, basal, 24 h (AID 1177).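 Note: cultures grown under basal conditions with no added stressor.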 Conditions: OD600, 24 h, higher = more signal, called active from +8 up or from −8 down.
Test [7] is described as follows: E. coli acrAB mutant growth effects, primary screen, E. coli filamentation inducers, strain DRC39, OD650, 24 h (AID 1178).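 Note: growth measured as culture turbidity by optical density at 650 nm.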 The note with it: higher = more signal, called active from +8 up or from −8 down.
Test [8] in a line: E. coli acrAB mutant growth effects, primary screen, E. coli filamentation inducers, strain DRC39, OD650, 48 h (AID 1179).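 Note: screen aims at cell division blockers that make cells filament.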 The note with it: E. coli DRC39 delta-acrAB growth, higher = more signal, called active from +8 up or from −8 down.
Test [9] is described as follows: RPMI8226 myeloma cell viability, profiling panel, resazurin fluorescence, basal, 24 h, PK04 Diversity Set (AID 1180).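 Note: RPMI8826 multiple myeloma cell line at 5000 cells per well.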 Conditions: higher = more signal.
In test [10] the target is E3 ubiquitin-protein ligase XIAP (Homo sapiens) (UniProt P98170). Description: XIAP binders, primary screen, biophysical, small-molecule microarray, fluorescence 635 nm (AID 1181).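 Note: score merges 667 nm emission and signal to noise over triplicate slides.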 Conditions: small-molecule microarray binding, higher = more signal.
E3 ubiquitin-protein ligase XIAP (Homo sapiens), sequence (P98170 whole entry, looked up): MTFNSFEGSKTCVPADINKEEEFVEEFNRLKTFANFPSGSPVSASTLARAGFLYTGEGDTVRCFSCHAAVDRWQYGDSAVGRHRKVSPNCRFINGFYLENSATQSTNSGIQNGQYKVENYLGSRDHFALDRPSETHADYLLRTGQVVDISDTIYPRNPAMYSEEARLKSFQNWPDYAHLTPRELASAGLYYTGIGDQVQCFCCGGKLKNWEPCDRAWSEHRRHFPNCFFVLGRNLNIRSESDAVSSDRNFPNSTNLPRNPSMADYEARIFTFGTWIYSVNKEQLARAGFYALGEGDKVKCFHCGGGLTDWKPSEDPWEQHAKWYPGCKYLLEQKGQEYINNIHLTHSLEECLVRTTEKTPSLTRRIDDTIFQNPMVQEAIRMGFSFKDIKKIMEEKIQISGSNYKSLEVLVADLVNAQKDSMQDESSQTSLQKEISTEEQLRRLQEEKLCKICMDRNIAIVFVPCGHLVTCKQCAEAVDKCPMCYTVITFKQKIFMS
For test [11], the system named is XIP peptide (Xip251-270) binding. Description: small-molecule binders of XIP peptide, primary screen, biochemical, small-molecule microarray, fluorescence 635/667 nm, 0.1 µg/mL protein (AID 1182). Conditions: fluorescent protein binding, 635 nm, higher = more signal, called active from +8 up or from −8 down.
A further test relates to XIP peptide (Xip251-270). Description: small-molecule binders of XIP peptide, primary screen, biochemical, small-molecule microarray, fluorescence 635/667 nm, 0.5 µg/mL protein (AID 1183). The note with it: small-molecule microarray binding, fluorescence 635 nm; higher = more signal.
Test [12] in a line: Plasmodium falciparum growth inhibition, primary screen, strain 3D7, DAPI fluorescence, 100 nL (AID 1184).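 Note: parasites grown inside human red blood cells in medium with human serum.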 Conditions: P. falciparum 3D7 growth, 3 d, higher = more signal.
In test [13] the target is Homeobox protein Hox-A13 (Mus musculus) (UniProt Q62424). Put plainly: inhibitors of HoxA13-DNA binding, primary screen, biochemical, fluorescence polarization, labeled oligonucleotide (AID 1185). The note with it: 15 min, higher = more signal, called active from +8 up or from −8 down.
Homeobox protein Hox-A13 (Mus musculus), sequence (Q62424 whole entry, looked up): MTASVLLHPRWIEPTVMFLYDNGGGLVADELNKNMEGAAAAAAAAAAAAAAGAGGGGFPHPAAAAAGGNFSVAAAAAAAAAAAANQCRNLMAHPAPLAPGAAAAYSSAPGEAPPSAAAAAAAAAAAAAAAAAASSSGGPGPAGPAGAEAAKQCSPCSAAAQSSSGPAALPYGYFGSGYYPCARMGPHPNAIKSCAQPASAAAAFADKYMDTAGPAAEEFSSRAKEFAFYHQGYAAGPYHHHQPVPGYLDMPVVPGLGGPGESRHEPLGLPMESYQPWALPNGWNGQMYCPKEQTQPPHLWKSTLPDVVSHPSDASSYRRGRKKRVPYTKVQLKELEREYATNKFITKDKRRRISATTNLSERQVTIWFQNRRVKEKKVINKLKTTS
Test [14] in a line: inhibitors of hydroxyurea-induced Chk1 phosphorylation, primary screen, imaging, HeLa, phospho-Chk1 antibody, percent positive cells (AID 1186). The note with it: hydroxyurea-induced phospho-Chk1 immunofluorescence imaging, higher = more signal.
A short description of test [15]: inhibitors of hydroxyurea-induced Chk1 phosphorylation, primary screen, imaging, HeLa, phospho-Chk1 nuclear intensity (AID 1187). The note with it: hydroxyurea-induced phospho-Chk1 immunofluorescence imaging, higher = more signal.

Consider `CN(C)C(=O)[C@@]1(CCS(=O)(=O)c2ccccc2)N=C(c2ccc(OCCCO)cc2)O[C@H]1c1ccccc1N=[N+]=[N-]`, for which the z-score is -0.679 in test [1]; 0.135 (inactive) in test [2]; -0.517 (inactive) in test [3]; -0.0558 (inactive) in [5]; -0.241 (inactive) in test [6]; -0.068 (inactive) in test [7]. The z-score was 0.0077 (inactive) in [8]; -1.68 in test [9]; -2.56 in test [12]; -5.61 (inactive) in test [13]; -0.268 (inactive) in test [14]; -0.701 (inactive) in [15]. Also, the composite z-score in test [4] was -0.926 (inactive); in test [10], -0.0676; in [11] it was 0.266 (inactive); in the test with XIP peptide (Xip251-270), 0.723.
Turning to `COC(=O)[C@@]1(Cc2ccc(F)cc2)[C@H]2c3cc(C(=O)N(C)C)n(CCn4cc([N+](=O)[O-])nc4C)c3C[C@H]2CN1C(=O)c1ccccc1`, the z-score in test [1] is -1.02; in test [2], 1.94 (inactive); in [3] it was -1.05 (inactive); in test [5] it was 0.122 (inactive); in test [6], 0.502 (inactive); in test [7] it was -0.984 (inactive). For the same compound, the z-score is -0.566 (inactive) in [8]; -0.801 in [9]; 0.653 in test [12]; -2.06 (inactive) in [13]; 0.581 (inactive) in [14]; 0.197 (inactive) in [15]. The composite z-score in test [4] is -0.165 (inactive); in test [10], 0.267; in test [11], 0.128 (inactive); with XIP peptide (Xip251-270), 0.5.
On to `CC(C)CNC(=O)[C@@H]1c2ccccc2C(=O)N(C2Cc3ccccc3C2)[C@H]1c1ccc(CO)cc1`, for which the z-score in test [1] was 0.98; in test [2] it was -0.283 (inactive); in test [3] it was 0.76 (inactive); in [5], 0.444 (inactive); in [6], -1.09 (inactive); in test [7], 0.725 (inactive). For the same compound, the z-score in test [8] is 1.03 (inactive); in [9], 1.4; in [12], 0.134; in [13], -2.36 (inactive); in test [14] it was -0.281 (inactive); in test [15], -0.121 (inactive). Besides, the composite z-score is -0.417 (inactive) in test [4], -0.109 in test [10], 0.45 (inactive) in test [11] and 0.509 in the test with XIP peptide (Xip251-270).
Consider `CCOC(=O)C1=CC[C@@H](c2ccccc2)N(S(=O)(=O)c2ccc(C)cc2)[C@H]1C#N`, for which the z-score was 0.145 in [1]; -0.134 (inactive) in test [2]; -1.08 (inactive) in test [3]; 0.518 (inactive) in test [5]; 0.0553 (inactive) in [6]; -1.01 (inactive) in test [7]. Also, the z-score is 0.27 (inactive) in test [8]; -0.99 in test [9]; -0.712 in test [12]; -3.58 (inactive) in test [13]; 0.584 (inactive) in [14]; 0.373 (inactive) in [15]. The composite z-score in test [4] is -3.15 (inactive); in test [10] it was 0.129; in [11], 0.452 (inactive); in the test with XIP peptide (Xip251-270), 0.839.
Consider `COCCOC(=O)N1C(=O)[C@@]2(c3cc(C#CC4=CCCCC4)ccc31)[C@H](C(=O)N1CCN(c3ncccn3)CC1)[C@H]1C(=O)O[C@H](c3ccccc3)[C@H](c3ccccc3)N1[C@@H]2c1ccccc1OCCO`, for which the z-score in [1] is 1.32; in test [2], 1.23 (inactive); in [3], 1.02 (inactive); in test [5], 4.43 (inactive); in test [6] it was 1.64 (inactive); in [7], -0.368 (inactive). Further, the z-score in [8] was -0.514 (inactive); in test [9] it was 0.318; in test [12], -2.32; in test [13], 2.82 (inactive); in [14], -0.274 (inactive); in test [15], -0.475 (inactive). Also, the composite z-score in test [4] is 0.598 (inactive); in test [10] it was -0.312; in [11], 0.506 (inactive); in the test with XIP peptide (Xip251-270), 0.59.
As for `CN1C=C(C(=O)OCCS(C)(=O)=O)C(C(=O)OCCS(C)(=O)=O)=CC(CCCO)=CC1c1ccc(CN2CCCC2)cc1` (centres undefined), the z-score was -0.533 in [1]; -2.02 (inactive) in [2]; 0.0555 (inactive) in test [3]; 0.719 (inactive) in [5]; 0.27 (inactive) in [6]; 0.364 (inactive) in test [7]. For the same compound, the z-score in [8] is 0.121 (inactive); in test [9], 0.274; in [12] it was -2.24; in test [13], -4.07 (inactive); in [14] it was 0.266 (inactive); in test [15], -0.0538 (inactive). Besides, the composite z-score was -0.379 (inactive) in [4], -0.0525 in test [10], 0.629 (inactive) in [11] and 0.694 in the test with XIP peptide (Xip251-270).
Regarding `CCC(CC)C(O)C1C=CC2C(=O)N(C)C(=O)C2N1N1CCCCC1` (centres undefined), the z-score in test [1] was -0.735; in test [2] it was -0.0172 (inactive); in [3] it was -1.21 (inactive); in [5], 0.571 (inactive); in test [6] it was -0.266 (inactive); in test [7] it was -0.652 (inactive). Moreover, the z-score in test [8] was -0.686 (inactive); in test [9], -1.12; in test [12], 0.907; in [13], -6.35 (inactive); in test [14], 0.687 (inactive); in test [15], 0.562 (inactive). In addition, the composite z-score is -1.17 (inactive) in test [4], 0.167 in test [10], 0.865 (inactive) in test [11] and 0.708 in the test with XIP peptide (Xip251-270).
Consider `COCCOC(=O)N1C(=O)[C@@]2(c3cc(C#CCC(C(=O)OC)C(=O)OC)ccc31)[C@H](C(N)=O)[C@H]1C(=O)O[C@H](c3ccccc3)[C@H](c3ccccc3)N1[C@@H]2c1ccc(OCCO)cc1`, for which the z-score in test [1] was 0.58; in [2], 1.53 (inactive); in test [3] it was -0.456 (inactive); in test [5], 2.88 (inactive); in [6], 3.39 (inactive); in test [7], 0.71 (inactive). Moreover, the z-score is 0.108 (inactive) in test [8]; -1.81 in [9]; -2.07 in test [12]; -0.183 (inactive) in test [13]; -0.153 (inactive) in test [14]; 0.0973 (inactive) in test [15]. In addition, the composite z-score in [4] was -0.383 (inactive); in test [10], 0.0251; in test [11], 0.572 (inactive); in the test on XIP peptide (Xip251-270), 0.813.
For `COc1cccc(OC)c1C(=O)O[C@H]1[C@@H]2OC(=O)[C@H](Cc3cccc(Br)c3)C/C=C/C[C@@H](Cc3cccc(Br)c3)C(=O)O[C@H]2[C@@H](OC)O[C@@H]1CO`, the z-score in [1] is -0.946; in [2], -0.696 (inactive); in test [3], -1.11 (inactive); in test [5], 0.277 (inactive); in [6] it was 0.788 (inactive); in test [7] it was -0.0368 (inactive). The z-score is 0.165 (inactive) in [8]; -1.38 in [9]; -0.545 in [12]; -4.16 (inactive) in test [13]; 0.0558 (inactive) in [14]; 0.0783 (inactive) in test [15]. The composite z-score in [4] is -0.491 (inactive); in test [10] it was 0.182; in test [11], 1.02 (inactive); in the test with XIP peptide (Xip251-270) it was -0.213.
